High-throughput results as filed in PubChem BioAssay.
PP5 primary: PP5 (human) phosphatase inhibition; P53041; purified PP5c, OMFP substrate fluorescence; inhibition, % at 6.7 µM; hit rate 0.18% among 320,000; AID 1987;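 active = inhibition above the campaign's mean inhibition across all tested compounds plus 3 SD, cut at about 9.5% in these data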
Target sequence (P53041 whole entry, looked up): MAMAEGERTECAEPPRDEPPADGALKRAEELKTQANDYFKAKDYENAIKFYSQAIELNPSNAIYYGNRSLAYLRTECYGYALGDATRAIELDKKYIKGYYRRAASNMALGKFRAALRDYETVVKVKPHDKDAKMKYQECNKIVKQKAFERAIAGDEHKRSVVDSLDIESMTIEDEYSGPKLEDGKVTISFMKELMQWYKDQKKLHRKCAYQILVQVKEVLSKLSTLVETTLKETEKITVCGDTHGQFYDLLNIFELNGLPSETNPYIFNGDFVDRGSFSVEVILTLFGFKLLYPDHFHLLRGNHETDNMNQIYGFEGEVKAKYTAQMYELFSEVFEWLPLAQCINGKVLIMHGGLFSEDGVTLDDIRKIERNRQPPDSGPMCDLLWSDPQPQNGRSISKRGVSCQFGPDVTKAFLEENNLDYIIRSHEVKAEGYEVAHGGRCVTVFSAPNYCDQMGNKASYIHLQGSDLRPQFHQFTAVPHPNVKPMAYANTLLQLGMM
pPAFAH inh: pPAFAH (human) enzyme inhibition. Q13093. recombinant pPAFAH, FP-rhodamine probe fluorescence polarization. inhibition, % at 3.39 µM. hit rate 1.5% among 330,000. AID 463082;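 active = inhibition above the mean inhibition across the screen plus 3 SD, cut at about 25% in these data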;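 note: inhibitors block binding of the rhodamine activity-based probe so polarization drops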
PP1 inh: counter-screen for PP5 inhibitors: inhibitors of human PP1-alpha | hit rate 0.9% among 320,000 | inhibition, % at 6.7 µM | purified PP1alpha, OMFP fluorescence | P62136;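 active = inhibition above the mean inhibition of all tested compounds plus 3 SD, computed separately for each screening campaign, cut at about 15% in these data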
PAFAH2 inh: inhibitors of human PAFAH2. Q99487. recombinant PAFAH2, FP-rhodamine activity probe, fluorescence polarization. inhibition, % at 3.39 µM. hit rate 0.99% among 340,000;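 active = inhibition above the mean over all tested compounds plus 3 SD, cut at about 30% in these data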;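 note: inhibitors block probe labeling of enzyme so polarization drops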
PAFAH1B3 inh: blocks human PAF acetylhydrolase 1B catalytic subunit 3; Q15102; hit rate 0.28% among 340,000; inhibition, % at 3.39 µM; recombinant PAFAH1B3, FP-rhodamine probe, fluorescence polarization; AID 492972;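 active = inhibition above the screen-wide average of all tested compounds plus 3 SD, cut at about 25% in these data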
PAFAH1B2 inh: PAFAH1B2 (human) inhibition | inhibition, % at 3.39 µM | recombinant PAFAH1B2, FP-rhodamine activity probe, fluorescence polarization | hit rate 1.2% among 340,000;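 active = inhibition above the mean of all tested compounds plus 3 SD, cut at about 24% in these data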
Each line names hits and unclear results; the compound was inactive in the other large screens. Only some compounds are listed: those with a hit (about 3.4% of all), similar ones and a draw of the others.

Cc1cc(C)n(-c2nc(Nc3ccccc3)nc(-n3nc(C)cc3C)n2)n1	none
O=C(N=C1SC2CS(=O)(=O)CC2N1c1ccccc1C(F)(F)F)C1CCCO1 (configuration not stated)	none
Cc1cccc(CS(=O)(=O)Cc2ccc(C(=O)NCCc3ccccc3)o2)c1	pPAFAH inh 29
COc1ccc(-c2cc(C)no2)cc1S(=O)(=O)Nc1cccc(C)c1	pPAFAH inh 30
Cc1nc(SCCC(=O)O)c2cc(-c3ccccc3)sc2n1	PAFAH1B2 inh 50
Cc1nn(-c2ccccc2)c(C)c1/C=N/NC(=O)CSc1nnc(SCc2cccc3ccccc23)s1	PP1 inh 16.1
CC1=C(CC(=O)c2ccc(Cl)cc2)C(=O)c2ccccc2C1=O	pPAFAH inh 28.1
COc1ccccc1C1=NC(c2ccc(C)cc2)N=C1C (configuration not stated)	pPAFAH inh 25
CCNC(=S)Nc1ccc(Cl)c(C(F)(F)F)c1	none
O=C(/C=C/c1ccc(S(=O)(=O)NCc2ccco2)cc1)NCc1cccc(Cl)c1	pPAFAH inh 29
O=C1/C(=C/c2ccc(F)cc2)SC(=S)N1CC(=O)N1CCCCC1c1cccnc1 (configuration not stated)	PP1 inh 15.5
CC(=O)Nc1ccc(C(=O)OCC(=O)c2ccc(C)c([N+](=O)[O-])c2)cc1	PAFAH2 inh 33
COc1ccc(-n2nc(C)c3onc(C)c3c2=O)cc1	none (no result: PAFAH2 inh, PAFAH1B3 inh, PAFAH1B2 inh)
O=C1CSC(c2ccccc2)N1CCc1ccccc1 (configuration not stated)	none
CN(C)CCCn1c2c(c(SCC(=O)Nc3ccc4c(c3)OCCO4)nc1=O)CCC2	none
N#Cc1c(-c2ccccc2)nc(SCC(=O)Nc2ccc(OC(F)(F)Cl)cc2)[nH]c1=O	PAFAH1B2 inh 78.9
Fc1cccc(F)c1/C=C/c1ccc2ccccc2n1	none
O=C(Nc1ccccc1N1CCOCC1)c1ccc(N2CCCC2=O)cc1	none
COC(=O)C1=C(C(=O)OC)[C@]2([C@H]3CC=CCN[C@@H](Cc4ccccc4)C(=O)N3Cc3ccccc3)C=C[C@H]1O2	none (no result: PP5 primary, pPAFAH inh, PP1 inh)
CSCc1c(C(=O)NCCc2ccccn2)oc2ccccc12	none
O=C(CCc1ccc(S(=O)(=O)N2CCOCC2)cc1)OCc1nc2ccccc2s1	none
O=C(Nc1ccc(OC(F)(F)F)cc1)c1[nH]ncc1[N+](=O)[O-]	PAFAH2 inh 37.3
Cc1ccc(CN2C(=O)C3CCCN3c3ccc(S(=O)(=O)N4CCOCC4)cc32)cc1 (configuration not stated)	PP1 inh 23.6 (no result: PAFAH2 inh, PAFAH1B3 inh, PAFAH1B2 inh)
Cc1cc(C)n(Cc2cccc(C(=O)N/N=C/c3cccnc3)c2)n1	none (no result: PP5 primary, pPAFAH inh, PP1 inh)
O=C(Cc1ccccc1)NCCSCc1ccc(Cl)cc1	PAFAH1B2 inh 28.8
O=C(COC(=O)CCSc1ccccc1)Nc1cc(F)ccc1F	PAFAH1B2 inh 32
O=C(COC(=O)CC(c1ccccc1)c1ccccc1)Nc1ccc(F)c(F)c1	none (no result: PAFAH2 inh, PAFAH1B3 inh, PAFAH1B2 inh)
O=C(NCc1ccco1)c1ccccc1NS(=O)(=O)c1ccc(Br)s1	pPAFAH inh 28
Cc1cc(Nc2ccccc2)nn1C(=O)c1ccccc1	none
c1ccc(SCc2cc(-c3ccccc3)no2)cc1	PAFAH1B2 inh 26
CC(=O)OCCCN1C(=O)c2cccc3cc(Br)cc(c23)C1=O	none (no result: PAFAH2 inh, PAFAH1B3 inh, PAFAH1B2 inh)
Clc1cccc(N2CCN(CCCN3CCN(c4ccccc4)CC3)CC2)c1	none (no result: PP5 primary, pPAFAH inh, PP1 inh)
CSc1ccccc1N=Cc1nc(-c2ccccc2)oc1O	none
Cc1csc(NC(=O)c2cc(-c3ccco3)nc3ccccc23)n1	pPAFAH inh 25
COc1cc(C2C(C#N)=C(N)Oc3c2ccc2ccccc32)ccc1OCC(=O)Nc1cccc(C)c1 (configuration not stated)	pPAFAH inh 32.9
CC(C)C(NC(=O)OCc1ccccc1)C(=O)OCC(=O)N1CCCCC1 (configuration not stated)	none
Cc1ccc(NS(=O)(=O)c2ccc3c(c2)C(=O)c2ccccc2C3=O)c(C)c1	pPAFAH inh 32
